Reference: article PMC5540273 (PLoS ONE, 2017)

Experiments:
Details in all cases: concentration: 1 μM, replicates: in singlicate; n = 1
PRKD3 = tested on: PRKD3
PRKG1 = tested on: PRKG1
PRKG2 = tested on: PRKG2
PRKR = tested on: T1, PRKR
T1 construct: gene EIF2AK2

PRKX = tested on: PRKX
PRP4 = tested on: PRP4
PYK2 = tested on: T2, PYK2
T2 construct: gene PTK2B

QSK = tested on: QSK
RAF1 = tested on: RAF1
RET = tested on: RET
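Further: KINOMEscan kinase panel screen.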

Structure (SMILES)	%Inh (PRKD3) [%]	%Inh (PRKG1) [%]	%Inh (PRKG2) [%]	%Inh (PRKR) [%]	%Inh (PRKX) [%]	%Inh (PRP4) [%]	%Inh (PYK2) [%]	%Inh (QSK) [%]	%Inh (RAF1) [%]	%Inh (RET) [%]
Nc1cccc(-c2ccc3c(N)n[nH]c3c2)c1 [GSK2193613]	0	20	19	0	7	19	5	0	0	5
Cc1ccc(O)cc1Nc1ccnc2cc(-c3ccc(CN4CCCCC4)o3)ccc12 [GW557777]	95.1	0	0	1	0	0	5	41	7	100
COc1cc(Nc2ccnc3cc(-c4ccncc4)ccc23)cc(OC)c1OC.Cl [GW494610]	6	8	69	0	0	27	16	84	23	24
Cc1cc(-c2c(-c3ccc(F)cc3)ncn2CCCN2CCOCC2)nc(N)n1 [SB-222517]	0	0	0	16	0	0	10	23	0	13
O=C(Nc1n[nH]c2nc(-c3ccccc3)ccc12)C1CC1 [SB-708999]	0	1	0	0	5	7	0	0	23	32
CC(=O)Nc1cn2nc(Oc3cccc(NC(=O)c4cccc(C(F)(F)F)c4)c3)ccc2n1	0	11	13	4	0	0	7	0	99.8	100
Cc1ccc(NC(=O)c2ccc(Cl)c(Cl)c2)cc1-c1ccc(C(=O)Nc2ccncc2)cc1 [GSK1398460]	23	13	0	7	17	0	13	0	78	38
NCCC(NC(=O)c1cc(Br)c(-c2ccnc3[nH]ccc23)s1)c1ccccc1.O=C(O)C(F)(F)F.O=C(O)C(F)(F)F (centres unmarked) [GSK1307810]	35	97.5	98.2	17	96.9	76	0	0	9	36
CC(C)NCC(Cc1ccccc1)NC(=O)c1cc(Br)c(-c2ccnc3[nH]ccc23)s1.Cl.Cl (centres unmarked) [GSK1383281]	81	98.8	98.8	16	96.5	24	17	5	0	66
COc1cccc2c(-c3ccncc3)c(-c3ccc(F)cc3)nn12 [GW468513]	43	0	0	0	10	25	12	0	33	22
Cc1ccc(NC(=O)c2cccc(N3CCCCC3)c2)cc1-c1ccc(C(=O)NCC2CC2)cc1 [GSK1917008]	100	31	0	0	26	4	0	8	88	10
Fc1cc(Cl)ccc1Nc1ccnc2cc(-c3ccc(CN4CCOCC4)o3)ccc12 [GW560109]	19	25	0	0	24	44	5	70	11	99.8
CCn1cnc2c(NCc3ccccc3)ncnc21 [SKF-96418]	0	0	0	8	0	41	0	10	17	0
O=C(Nc1n[nH]c2nc(-c3ccccc3O)ccc12)C1CC1 [SB-711880]	0	0	28	10	1	0	4	33	0	0
N#CC1(c2cccc(C(=O)Nc3cccc(Oc4ccc5nc(NC(=O)C6CC6)sc5n4)c3)c2)CC1	0	16	0	7	0	21	0	18	100	100
O=C(Nc1c(F)cccc1F)c1cc(C(=O)c2ccccc2F)c[nH]1 [GSK1326180]	0	0	0	0	3	0	6	4	6	4
Cc1nn2c(=O)cc(N3CCO[C@H](C)C3)nc2n1Cc1cccc(Cl)c1Cl [GSK2373693]	45	4	0	0	9	14	0	0	9	69
COc1cccc(C2=C(Nc3cccc(O)c3)C(=O)NC2=O)c1 [SB-390771]	7	9	81	15	20	41	43	0	20	1
COc1ccc(C2=C(Nc3cccc(O)c3)C(=O)NC2=O)cc1 [SB-390766]	0	0	0	0	0	49	0	12	96.2	25
Cc1ccc(-c2ccc3occ(-c4ccc(S(C)=O)cc4)c3c2)nn1 (centres unmarked)	0	14	0	0	0	13	0	0	6	0
Cn1cc(-c2ccc3c(c2)CCN3C(=O)Cc2cc(F)cc(F)c2F)c2c(N)ncnc21 [GSK2634140]	0	0	0	2	16	21	12	0	18	5
COC(=O)Nc1nc2ccc(Oc3ccc(NC(=O)Nc4cc(C(F)(F)F)ccc4F)cc3)cc2[nH]1.Cl [GW654607]	15	9	10	3	10	0	15	28	91.3	100

Structure (SMILES)	%Inh (PRKD3) [%]	%Inh (PRKG1) [%]	%Inh (PRKG2) [%]	%Inh (PRKR) [%]	%Inh (PRKX) [%]	%Inh (PRP4) [%]	%Inh (PYK2) [%]	%Inh (QSK) [%]	%Inh (RAF1) [%]	%Inh (RET) [%]
COc1ccc(NC(=O)c2ccoc2)cc1-c1ccc(C(=O)NCC2CC2)cc1 [GW810437]	0	0	0	0	0	0	7	12	0	0
CN(C)CCNS(=O)(=O)c1ccc(-c2ccnc3[nH]ccc23)cc1 [GSK977620]	11	95.4	97.4	0	68	0	20	8	1	2
Cl.N#CCc1ccc(Nc2nccc(Nc3ccc(Oc4ccccc4)cc3)n2)cc1 [GW639905]	53	0	0	0	10	16	8	1	6	38
CN(C)CCOc1ccc(-c2cc(-c3ccc(Cl)c(O)c3)c(-c3ccncc3)[nH]2)cc1.Cl.Cl [SB-684387]	15	11	80	11	17	15	0	3	88	60
O=C(O)C(F)(F)F.O=c1[nH]ccc2nc(N[C@@H]3CCNC3)nc(Nc3ccc4c(c3)S(=O)(=O)CC4)c12 [GSK2181306]	100	56	93.6	91.1	89	67	99.4	31	0	97.5
Cn1cc(-c2cnc(N)c3c(-c4ccc5c(c4)CCN5C(=O)Cc4ccccc4)csc23)cn1 [GSK2593074]	0	0	0	8	0	0	6	1	0	34
CN1CCN(Cc2ccc(NC(=O)Nc3ccc(N(C)c4ccnc(Nc5ccc(CS(C)(=O)=O)cc5)n4)cc3)cc2)CC1.Cl [GW827654]	0	0	0	0	22	33	88	0	0	100
Cn1cc(-c2ccc3c(c2)CCN3C(=O)Cc2cc(F)cc(C(F)(F)F)c2)c2c(N)ncnc21 [GSK2635225]	18	0	16	15	6	16	0	10	11	35
CN(c1ccc(NC(=O)Nc2cccc(Cl)c2)cc1)c1ccnc(N)n1.Cl [GW830707]	0	0	0	0	0	12	0	15	17	50
CCNC(=O)/C=C/c1n[nH]c2cc(Sc3ccccc3C(=O)NC)ccc12	0	14	2	0	3	0	0	0	0	80
COC(=O)Nc1nc2cc(Oc3ccc(NC(=O)Nc4cccc(SC)c4)cc3)ccc2[nH]1.Cl [GW697999]	18	1	17	0	24	28	0	0	92.6	99.8
COc1cccc(CC(=O)N2CCc3cc(-c4cn(C)c5ncnc(N)c45)ccc32)c1 [GSK2608899]	0	22	0	15	3	0	25	11	0	37
CSc1ccc(NC2=C(c3ccc(Cl)cc3)C(=O)NC2=O)cc1 [SB-317658]	0	6	0	0	0	0	0	0	13	7
Nc1ncnc2scc(-c3ccc(NC(=O)Cc4cc(F)ccc4F)cc3)c12.O=C(O)C(F)(F)F [SB-731254-M]	14	0	0	15	14	26	21	32	10	23
COc1cccc(NC(=O)NCCNc2ccnc(Nc3ccc(F)cc3)n2)c1 [GSK1379879]	0	4	0	0	14	49	21	0	15	0
CC(C)c1nc(-c2ccc(F)c(NS(=O)(=O)c3c(F)cccc3F)c2)c(-c2ccnc(Nc3ccc(N4CCOCC4)nc3)n2)s1 [GSK1804250]	100	1	1	35	23	2	50	32	95.3	89
Cc1ccccc1CC(=O)N1CCc2cc(-c3cn(C)c4ncnc(N)c34)ccc21 [GSK2603346]	0	0	0	0	0	0	0	4	0	36
Cc1ccc(Nc2ccnc(Nc3ccc(C)c(F)c3)n2)cc1O.Cl [GW582868]	0	0	0	0	0	27	1	0	12	67
O=C(Nc1n[nH]c2nc(-c3cccc(O)c3)ccc12)C1CC1 [SB-711805]	0	21	35	100	0	0	11	18	6	0
Cl.O=C(Nc1ccc(Oc2ccc3[nH]c(NC(=O)c4ccco4)nc3c2)cc1)Nc1cc(C(F)(F)F)ccc1F [GW683134]	37	12	0	0	20	27	10	0	94.7	99.9
CCn1c(-c2nonc2N)nc2c(-c3ccccc3)ncc(OCCCN)c21.O=C(O)C(F)(F)F.O=C(O)C(F)(F)F [GSK260205]	100	5	95.7	0	28	27	6	27	6	91.7
Cc1ccc(NC(=O)c2ccnc(N3CCCCC3)c2)cc1-c1ccc(C(=O)NCC2CC2)cc1 [GW775610]	0	73	0	3	5	0	5	0	85	5

Structure (SMILES)	%Inh (PRKD3) [%]	%Inh (PRKG1) [%]	%Inh (PRKG2) [%]	%Inh (PRKR) [%]	%Inh (PRKX) [%]	%Inh (PRP4) [%]	%Inh (PYK2) [%]	%Inh (QSK) [%]	%Inh (RAF1) [%]	%Inh (RET) [%]
N#Cc1cnc2cc(-c3cnc(CNCCN4CCOCC4)s3)ccc2c1Nc1ccc(Oc2ccccc2)cc1 [GW664114]	9	0	0	4	4	51	4	0	0	60
Cl.Cl.NCC(NC(=O)c1cc(-c2cccnc2)c(-c2ccnc3[nH]ccc23)s1)c1ccccc1 (centres unmarked) [GSK1323434]	34	45	68	0	56	29	10	13	12	28
Cc1cccc(Nc2nc(N[C@H]3CCCC[C@H]3N)ncc2C(N)=O)c1.Cl [GSK986310]	58	20	0	30	25	1	71	18	3	76
COc1cc(Nc2nccc(N3CCC(NC(=O)Nc4ccc5c(c4)OCO5)C3)n2)cc(OC)c1OC (centres unmarked) [GSK1379766]	0	0	0	0	33	50	15	3	0	28
O=C(O)C(F)(F)F.O=c1[nH]ccc2nc(N[C@@H]3CCNC3)nc(Nc3cc(Cl)cc(Cl)c3)c12 [GSK2188764]	96.5	61	98.5	76	95	63	98.8	38	0	51
Cc1cccc(Nc2nc(NCCN)ncc2C(N)=O)c1 [GSK1292139]	100	9	0	3	35	41	66	20	3	14
CCNc1nccc(-c2c(-c3ccc(F)cc3)ncn2C2CCN(C)CC2)n1	36	0	0	0	0	0	0	0	0	0
c1ccc(Oc2ccc(Nc3ccnc4cc(-c5ccc(CN6CCCCC6)o5)ccc34)cc2)nc1 [GW567143]	0	6	0	0	7	2	0	27	0	11
COC(=O)Nc1nc2ccc(Oc3ccc(CC(=O)Nc4cc(C(F)(F)F)ccc4F)cc3)cc2[nH]1 [GW680903]	18	0	0	0	2	32	0	0	86	97.7
O=C1NC(=O)C(c2ccccc2Cl)=C1Nc1cccc(Cl)c1 [SB-342409]	22	0	0	0	15	0	5	5	37	1
CN(c1ccc(F)c(NC(=O)c2cccc(OC(C)(C)C#N)c2Cl)c1)c1ccc2nc(NC(=O)C3CC3)sc2n1	0	0	3	0	1	18	3	0	96.1	100
Cc1ccc(O)cc1Nc1ccnc2ccc(C(C)(C)C)cc12 [GW856805]	30	20	29	0	17	0	9	22	14	96
Fc1cc(Cl)ccc1Nc1ccnc2cc(-c3ccc(CN4CCSCC4)o3)ccc12 [GW560106]	0	27	66	3	1	29	0	63	12	98.3
CC(C)(C)c1ccc(C(=O)Nc2cn3cc(-n4ccnc4)ccc3n2)cc1	0	0	7	0	41	22	8	0	10	0
CN(c1ccc2c(c1)nc(NCc1ccccc1)n2C)c1ccnc(Nc2ccc(CS(C)(=O)=O)cc2)n1.Cl [GW811603]	0	3	4	1	0	22	21	0	97.5	99.9
CCOc1nccc(-c2c(-c3ccc(F)cc3)ncn2C2CCNCC2)n1 [SB-249175]	19	0	12	16	0	0	16	20	19	32
CC(C)c1nc(-c2cccc(NS(=O)(=O)c3c(F)cccc3F)c2)c(-c2ccnc(Nc3ccc(N4CCOCC4)nc3)n2)s1.Cl [GSK1723980]	100	0	0	29	7	0	25	82	99.4	99.6
Nc1ncc(-c2ccc3nccc(-c4ccncc4)c3c2)cc1S(=O)(=O)N1CCCCC1 [GSK1693850]	23	7	0	3	27	0	28	1	18	13
CN(C)c1ncnc2nc[nH]c12 [SKF-31736]	0	19	0	0	0	0	0	27	0	0
Cc1cc(-c2ccnc(Nc3cccc(C#N)c3)n2)cc(C)c1O [GSK1440913]	0	0	0	52	0	92.8	27	23	13	0
Cc1ccc(C)c(NC(=O)Nc2ccc(C)c(-c3ccc(C(=O)Nc4ccncc4)cc3)c2)c1 [GSK1398473]	38	31	0	14	20	0	0	8	89	23
